Among the data in PubChem BioAssay (EPA / NIEHS) are outcome and AC50 values, retold here.

Test [1] in a line: BSK_MyoF_SRB: Viability Assessment in the BioMAP Diversity Plus: MyoF Assay (AID 2284267).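 Also: total protein by SRB absorbance in parallel cultures as cytotoxicity measure; cells assessed 24 h after compound addition.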 Conditions: primary human lung fibroblasts. The method in brief:
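In this viability endpoint, fibroblasts from human lung are treated for 24 h, TCA-fixed, SRB-stained (0.1%) and read at 560 nm. Gain of signal relative to DMSO defines activity.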

Read-out in test [2]: Matrix Metallopeptidase 1 (MMP1), MMP1 (gene 4312)
The test can be described thus: BSK_MyoF_MMP1: BioMAP Diversity Plus: MyoF Assay for Matrix Metallopeptidase 1 (MMP1) Biomarker Activity (AID 2284268). Conditions: primary human lung fibroblasts. The method in brief:
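MMP1 measured by ELISA 24 h after dosing primary human lung fibroblasts; cytotoxicity checked in parallel cultures by sulforhodamine B total-protein staining read at 560 nm.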

Read-out in test [3]: TIMP metallopeptidase inhibitor 1 (TIMP1), TIMP1 (gene 7076)
Put plainly: BSK_MyoF_TIMP1: BioMAP Diversity Plus: MyoF Assay for TIMP metallopeptidase inhibitor 1 (TIMP1) Biomarker Activity (AID 2284269). Conditions: primary human lung fibroblasts. The method in brief: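 TIMP-1 levels were determined by ELISA in human lung fibroblasts treated for 24 h. DMSO served as negative control and baseline for upward curve fitting.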

Read-out in test [4]: KRT18 (gene 3875)
Put plainly: BSK_BF4T_Keratin818: BioMAP Diversity Plus: BF4T Assay for Keratin 818 Biomarker Activity (AID 2284266). Conditions: primary human bronchial epithelial cells with fibroblasts. Put shortly:
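Keratin 8/18 levels quantified by ELISA after 24 h chemical treatment of bronchial epithelial cell/dermal fibroblast co-cultures, fitted in positive direction relative to DMSO. Parallel SRB staining tracks overt cytotoxicity.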

Read-out in test [5]: Matrix Metallopeptidase 1 (MMP1), MMP1 (gene 4312)
The test can be described thus: BSK_BF4T_MMP1: BioMAP Diversity Plus: BF4T Assay for Matrix Metallopeptidase 1 (MMP1) Biomarker Activity (AID 2284270). Conditions: primary human bronchial epithelial cells with fibroblasts. Put shortly: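 MMP-1 quantified by ELISA in primary human bronchial epithelial/dermal fibroblast co-cultures, 24 hours post-dosing, with DMSO as baseline; parallel sulforhodamine B staining (560 nm) tracks overt cytotoxicity.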

Read-out in test [6]: Matrix Metallopeptidase 3 (MMP3), MMP3 (gene 4314)
Put plainly: BSK_BF4T_MMP3: BioMAP Diversity Plus: BF4T Assay for Matrix Metallopeptidase 3 (MMP3) Biomarker Activity (AID 2284271). Conditions: primary human bronchial epithelial cells with fibroblasts. Put shortly:
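MMP-3 level read by ELISA after 24 h chemical exposure of bronchial epithelial cell/dermal fibroblast co-cultures, fitted upward relative to DMSO. Parallel cultures stained with 0.1% SRB after TCA fixation gauge overt cytotoxicity.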

Read-out in test [7]: Tissue plasminogen activator (tPA), PLAT (gene 5327)
The test can be described thus: BSK_BF4T_tPA: BioMAP Diversity Plus: BF4T Assay for Tissue plasminogen activator (tPA) Biomarker Activity (AID 2284272). Conditions: primary human bronchial epithelial cells with fibroblasts. Put shortly:
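tPA level quantified by ELISA at 24 h post-treatment in bronchial epithelial/dermal fibroblast co-cultures, gain of signal scored against DMSO baseline. Parallel cultures stained with 0.1% SRB (560 nm) to flag overt cytotoxicity.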

Read-out in test [8]: Plasminogen Activator Inhibitor-1 (PAI1), SERPINE1 (gene 5054)
The test can be described thus: BSK_BF4T_PAI1: BioMAP Diversity Plus: BF4T Assay for Plasminogen Activator Inhibitor-1 (PAI1) Biomarker Activity (AID 2284273). Conditions: primary human bronchial epithelial cells with fibroblasts. The method in brief: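 PAI-1 levels quantified by ELISA 24 h post-dosing in bronchial epithelial cell plus dermal fibroblast cultures. Signal gain referenced to DMSO baseline. Sulforhodamine B total-protein staining of parallel wells checked cytotoxicity.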

Test [9] in a line: BSK_BF4T_SRB: Viability Assessment in the BioMAP Diversity Plus: BF4T Assay (AID 2284274). Conditions: primary human bronchial epithelial cells with fibroblasts. Put shortly: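 Cytotoxicity measured as total protein: cells fixed with 10% TCA, stained with 0.1% SRB, read at 560 nm. Bronchial epithelial/dermal fibroblast co-culture, 24 h after dosing, with positive-direction fitting relative to DMSO.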

Read-out in test [10]: urokinase Plasminogen Activator (uPA), PLAU (gene 5328)
The test can be described thus: BSK_BF4T_uPA: BioMAP Diversity Plus: BF4T Assay for urokinase Plasminogen Activator (uPA) Biomarker Activity (AID 2284275). Conditions: primary human bronchial epithelial cells with fibroblasts. The method in brief:
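uPA levels measured by ELISA at 24 hours in BF4T cultures (bronchial epithelial cells plus dermal fibroblasts) and compared with DMSO; cytotoxicity tracked in parallel cultures by sulforhodamine B staining.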

Read-out in test [11]: Matrix Metallopeptidase 9 (MMP9), MMP9 (gene 4318)
The test can be described thus: BSK_BF4T_MMP9: BioMAP Diversity Plus: BF4T Assay for Matrix Metallopeptidase 9 (MMP9) Biomarker Activity (AID 2284276). Conditions: primary human bronchial epithelial cells with fibroblasts. Put shortly: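 MMP-9 levels were measured by ELISA after 24 h exposure of bronchial epithelial cell/dermal fibroblast co-cultures, with DMSO as baseline. Parallel cultures were stained with 0.1% SRB after TCA fixation, read at 560 nm, to flag overt cytotoxicity.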

Read-out in test [12]: Interleukin-8 (IL8), CXCL8 (gene 3576)
Put plainly: BSK_IMphg_IL8: BioMAP Diversity Plus: IMphg Assay for Interleukin-8 (IL8) Biomarker Activity (AID 2284277). Conditions: primary human endothelial cells with macrophages. Put shortly:
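IL-8 levels were measured by ELISA 24 h after dosing in primary human venular endothelial cell–macrophage cultures, referenced to DMSO; parallel SRB staining monitored overt cytotoxicity.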

Read-out in test [13]: Intercellular Adhesion Molecule 1 (ICAM1), ICAM1 (gene 3383)
The test can be described thus: BSK_BE3C_ICAM1: BioMAP Diversity Plus: BE3C Assay for Intercellular Adhesion Molecule 1 (ICAM1) Biomarker Activity (AID 2284278).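 Also: cell-surface ICAM-1 protein level quantified by ELISA.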 Conditions: primary human bronchial epithelial cells. The method in brief:
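hu bronchial epithelial primary cells, 24 h cpd exposure, ICAM-1 ELISA; gain-of-signal fit vs DMSO baseline.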

Read-out in test [14]: Interferon-inducible T-cell alpha chemoattractant (ITAC), CXCL11 (gene 6373)
Put plainly: BSK_BE3C_ITAC: BioMAP Diversity Plus: BE3C Assay for Interferon-inducible T-cell alpha chemoattractant (ITAC) Biomarker Activity (AID 2284279). Conditions: primary human bronchial epithelial cells. The method in brief:
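The assay measures I-TAC levels by ELISA in human primary bronchial epithelial cell cultures 24 hours after chemical treatment. Values reflect signal increase over the DMSO baseline.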

Read-out in test [15]: Interleukin-8 (IL8), CXCL8 (gene 3576)
The test can be described thus: BSK_BE3C_IL8: BioMAP Diversity Plus: BE3C Assay for Interleukin-8 (IL8) Biomarker Activity (AID 2284280). Conditions: primary human bronchial epithelial cells. Put shortly: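 Dose human bronchial epithelial cells with chemical; incubate 24 h; quantify IL-8 by ELISA; fit response upward versus DMSO controls.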

Read-out in test [16]: Epidermal growth factor receptor (EGFR), EGFR (gene 1956)
Put plainly: BSK_BE3C_EGFR: BioMAP Diversity Plus: BE3C Assay for Epidermal growth factor receptor (EGFR) Biomarker Activity (AID 2284281). Conditions: primary human bronchial epithelial cells. Put shortly:
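ELISA read-out of EGFR levels on human bronchial epithelial primary cells collected 24 h post-dosing. DMSO served as negative control and baseline for gain-of-signal fitting.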

Read-out in test [17]: KRT18 (gene 3875)
Put plainly: BSK_BE3C_Keratin818: BioMAP Diversity Plus: BE3C Assay for Keratin 818 Biomarker Activity (AID 2284282). Conditions: primary human bronchial epithelial cells. Put shortly:
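In this multiplexed primary-cell system, bronchial epithelial cells were dosed and harvested at 24 h. Keratin 8/18 was determined by ELISA and analysed for increases over DMSO controls.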

Read-out in test [18]: Matrix Metallopeptidase 9 (MMP9), MMP9 (gene 4318)
Put plainly: BSK_BE3C_MMP9: BioMAP Diversity Plus: BE3C Assay for Matrix Metallopeptidase 9 (MMP9) Biomarker Activity (AID 2284283). Conditions: primary human bronchial epithelial cells. Put shortly:
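Cells were dosed, incubated 24 h, then assayed for MMP-9 by ELISA; activity was fitted upward against DMSO. The system used human lung primary bronchial epithelial cells, with SRB total-protein staining run alongside for cytotoxicity.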

Read-out in test [19]: Plasminogen activator inhibitor-1 (PAI1), SERPINE1 (gene 5054)
The test can be described thus: BSK_CASM3C_PAI1: BioMAP Diversity Plus: CASM3C Assay for Plasminogen activator inhibitor-1 (PAI1) Biomarker Activity (AID 2284284). Conditions: primary human coronary artery smooth muscle cells.

Read-out in test [20]: Monocyte Chemoattractant Protein-1 (MCP1), CCL2 (gene 6347)
Put plainly: BSK_hDFCGF_MCP1: BioMAP Diversity Plus: hDFCGF Assay for Monocyte Chemoattractant Protein-1 (MCP1) Biomarker Activity (AID 2284285). Conditions: primary human foreskin fibroblasts. Put shortly:
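MCP-1 ELISA readout was taken 24 hours after dosing primary human dermal fibroblasts in the hDFCGF system, with DMSO as baseline. Parallel sulforhodamine B staining of total protein tracked overt cytotoxicity.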

Molecules are shown by their SMILES. Several values for one entry are separate records, joined by “and”; a condition that tells them apart may be missing. Equal values may be shown once. More than one record can exist for a structure, and the calls need not agree. Activity calls are given as the source filed them. The calls were made as follows: active = hit-call score of the fitted dose curve at least 0.9, where 1 is the maximum; inactive = score below 0.9.

In the case of `c1ccc2c(c1)-c1ccc3ccc4cccc5cc-2c1c3c45`, the result in test [1] and in [3] was inactive. In addition, the concentration at half-maximal activity (AC50) in test [2] is 1.33 µM (active).
Regarding `CC(C)Cc1ccc(C(C)C(=O)O)cc1` (stereo not given), the result in test [1], in test [2] and in test [3] was inactive.
`CC1=CC(C)C(C=O)C(C)C1` (stereo not given) (tested in a mixture with another compound): the outcome in [1], in test [2] and in test [3] was inactive.
Take `CCOC(=O)C=Cc1ccccc1`: the outcome in [1], in test [2] and in [3] was inactive.
`O=C(O)C(F)(F)C(F)(F)C(F)(F)C(F)(F)C(F)(F)C(F)(F)C(F)(F)C(F)F`: the result (in the test with KRT18 (gene 3875) [4]; in test [1]; in [2]; in test [3]; in test [5]; in test [6]) was inactive. Further, the result in test [9], in [10], in test [11], in test [12], in test [13] and in test [14] was inactive. Moreover, the result (in [15]; in test [16]; with KRT18 (gene 3875) [17]; in [18]; in test [19]; in test [20]) was inactive. Moreover, the AC50 in [5] was 51.9 µM (active); in test [7] it was 4.37 µM (active) and 2.45 µM (active); in test [8] it was 2.94 µM (active) and 2.8 µM (active).
For `CCCCCCCC1CCCC1=O` (stereo not given), the concentration at half-maximal activity (AC50) in test [1] and in test [2] was 32.4 µM (active) throughout. Besides, the outcome in test [3] was inactive.
`CCCCCCCCCC(=O)OCC`: the outcome in test [1], in test [2] and in test [3] was inactive.
With `CCOC(=O)CCCCCCCCC(=O)OCC`, the outcome in [1], in test [2] and in test [3] was inactive.
As to `CC(=O)OCC=C(C)CCC=C(C)CCC=C(C)C`, the outcome in test [1], in test [2] and in test [3] was inactive.
In the case of `C=C1CC/C=C(\C)CC[C@@H]2[C@@H]1CC2(C)C`, the AC50 in test [1] is 28.8 µM (active); in test [2], 9.66 µM (active); in test [3], 34.6 µM (active).
For `C=CC(=O)OCC(CO)(COC(=O)C=C)COC(=O)C=C`, the concentration at half-maximal activity (AC50) in test [1] was 0.642 µM (active); in test [3], 2.05 µM (active). The outcome in test [2] was inactive.
Turning to `NC(=O)c1c(Cl)cccc1Cl`, the result in test [1], in test [2] and in test [3] was inactive.
As to `Nc1ccc(N)c([N+](=O)[O-])c1`, the result in test [1], in test [2] and in test [3] was inactive.
Take `CC(=O)c1ccc(C)cc1`: the result (in test [13]; in [14]; in [15]; in [16]; with KRT18 (gene 3875) [17]; in test [18]) was inactive. In addition, the result in test [19] and in test [20] was inactive.
